Shown are actives, neighbours in structure and some others; about 19% of the full set was active somewhere.
MARV entry inh = Marburg virus entry inhibition; 300,000 tested, 1.8% active; Marburg virus pseudotyped entry inhibition, cell reporter; Potency, µM (titrated, usually from 37.8 µM), for inactives: at the highest dose activity change, negative = inhibition, usual class: inhibitors; calls by dose curve; tested in HEK293 cells; further: potency means the concentration at half of the fitted maximal effect; on the % scale 0 is the no-effect control and ±100 the full control effect
Pf growth 48h = P. falciparum growth inhibition at 48 hours (one generation); Potency, µM (highest dose often 28.7 µM), for the others: at the highest dose activity change, negative = inhibition, hits mostly inhibitors; 310,000 tested, 5.9% active; P. falciparum luciferase growth in erythrocytes, 48 h; further: potency means the concentration at half of the fitted maximal effect; on the % scale 0 is the no-effect control and ±100 the full control effect
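Luciferase-expressing P. falciparum in infected erythrocytes (2% hematocrit, 0.1% parasitemia final) in RPMI 1640/0.5% Albumax were exposed to compound for 48 hours at 37 C, 5% CO2; growth read as luminescence.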
CHX counter = affects cycloheximide protein synthesis inhibition readout, counter-screen; 300,000 tested, 12% active; AID 2314; max response, %; cell reporter, cycloheximide protein synthesis inhibition counterscreen; in the data active means max response mostly above about 13%, no sharp cut-off; inactive means mostly below about 14%; further: read at 38.3 µM for the half of the compounds with a filed dose; 0% is about no effect
Pf growth 96h = inhibits malaria parasite growth, 96 h | P. falciparum luciferase reporter growth, 96 h | Potency, µM (doses to about 28.7 µM), for the others: top-dose activity change, negative = inhibition, hits mostly inhibitors | 320,000 tested, 6.9% active; further: potency means the concentration at half of the fitted maximal effect; on the % scale 0 is the no-effect control and ±100 the full control effect
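P. falciparum expressing integrated firefly luciferase, in erythrocytes at 2% hematocrit, 0.05% parasitemia, incubated with compounds 96 h at 37 C, 5% CO2. Growth inhibition read as loss of luminescence; two-generation exposure targets delayed-death apicoplast inhibitors.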
Lassa entry inh = Lassa virus entry inhibition; Lassa virus pseudotype entry inhibition, cell reporter; Potency, µM (titrated, usually from 37.9 µM), for inactives: at the top dose activity change, negative = inhibition, most hits filed as inhibitors; 300,000 tested, 1.2% active; calls by dose curve; tested in HEK293 cells; further: potency means the concentration at half of the fitted maximal effect; on the % scale 0 is the no-effect control and ±100 the full control effect; nearly all actives have a fitted effect of over 50% in size
Shiga toxin inh = Shiga toxin inhibition; Vero cells, Shiga toxin protein synthesis inhibition reporter; inhibition, % at 38.7 µM; 290,000 tested, 9.2% active; AID 2315; in the data active means inhibition mostly above about 28%, no sharp cut-off; inactive means mostly below about 43%; further: 0% is about no effect
The depositor's hits bear a star; i = inactive; ? = inconclusive; nt = no result given; [ ] = another dose, or the depositor's remark. Unless noted, the call rests on the fitted dose curve; in most records, active means well fitted inhibition curve with a large enough effect; inconclusive means small, poorly fitted or top-dose-only effect, or another doubt; inactive means no such curve, though single readings can be large or run the other way.

SMILES	MARV entry inh	Pf growth 48h	CHX counter	Pf growth 96h	Lassa entry inh	Shiga toxin inh
CCOC(=O)c1csc(NC(=O)c2ccc(OCC)cc2)n1	?	i	38.1*	467.8%	?	94.5*
COc1ccc(S(=O)(=O)N2CCC(C(=O)Nc3nccs3)CC2)cc1	-7.7%	23.8%	41.9*	20.9%	-1.7%	101.4*
Cc1ccc(CN(C)C(=O)c2cccc(S(=O)(=O)N3CCCC3)c2)cc1	nt	?	nt	-17.4%	nt	nt
COc1ccccc1CN(Cc1nc2ccccc2c(=O)[nH]1)S(=O)(=O)c1ccc(C)cc1	8.1%	5.86µM*	-5.6	nt	2.2%	-20.6
Cc1c(-c2ccccc2Cl)nc2ccccc2c1C(=O)O	nt	102.7%	-4.4	66.4%	nt	1.4
O=C(CNS(=O)(=O)c1ccc([N+](=O)[O-])cc1)N/N=C/c1ccc(O)cc1O	?	?	-1.4	-29.1%	?	-5.8
O=C(CN1C(=O)S/C(=C\C=C\c2ccccc2)C1=O)Nc1ccc(O)cc1	?	24.6%	71.7*	-15.8%	-30.3%	65.5*
COc1cc(C(=O)NNC(=O)C2CCCC2)cc(OC)c1OC	6.1%[46.1 µM]	22.8%	-5.7	26.0%	11.5%[46.1 µM]	-6.9
COc1ccc(NC(=O)c2nnn(Cc3ccc(Br)cc3F)c2N)c(OC)c1	-2.2%[46.1 µM]	nt	nt	nt	2.2%[46.1 µM]	nt
O=[N+]([O-])c1cc(-c2nc(-c3ccccc3)no2)ccc1N1CCCC1	-6.0%[46.1 µM]	nt	nt	nt	7.5%[46.1 µM]	nt
CC(=O)c1cccc(NC(=O)CCc2c(C)nc3nc(CN)nn3c2C)c1	?	nt	nt	nt	-2.0%[46.1 µM]	nt
CCCCCCSc1ccc([C@H]2N[C@@](Cc3ccccc3)(C(=O)OC)[C@H]3C(=O)N(CC)C(=O)[C@@H]23)cc1	nt	0.828µM*	nt	0.465µM*	nt	nt
Cc1ccc(S(=O)(=O)N(CC(=O)N/N=C\c2cccs2)c2cccc3cccnc23)cc1	-14.4%	-9.3%	-2.6	9.1%	?	-14.2
O=c1onc(-c2ccc(Cl)cc2Cl)n1-c1cccnc1	7.5%	48.7%	-2.6	50.0%	-4.3%	-3.1
Cc1cccc(NC(=S)NCc2ccncc2)c1C	-9.3%	-7.1%	-1.4	19.1%	-4.7%	-47.8
COc1ccccc1[C@]1(C)ON(c2ccccc2C(F)(F)F)C1=O	nt	1.04µM*	nt	0.828µM*	nt	nt
CCN(CC)CCCn1c(=S)[nH]c2ccccc2c1=O	-26.1%	9.5%	-1.3	?	-1.6%	-4.3
c1ccc(N(c2ccccc2)c2nc(N3CCCC3)nc(-n3ccnc3)n2)cc1	?	5.86µM*	16.5	?	1.64µM*	3.5
O=C(Cn1cnc(S(=O)(=O)N2CCCCC2)c1)Nc1ccc(OC(F)(F)F)cc1	nt	-1.8%	1.1	-25.9%	nt	-5.3
COc1ccc(C(OCC(O)CNCCc2ccc(S(N)(=O)=O)cc2)c2ccc(OC)cc2)cc1 (stereo not given)	?	nt	-1.9	11.7µM*	?	-2.1
Cc1[nH]n(-c2ccc(Br)cc2)c(=O)c1/C=N/NC(=O)c1ccccc1	nt	?	28.3*	?	nt	91.6*
COc1ccccc1C1CC(c2ccc(Cl)cc2)Nc2ncnn21 (stereo not given)	8.5%	13.1µM*	3.2	-1.3%	-12.6%	-5.7
O=C(NCC(=O)N(Cc1ccccc1)C(C(=O)NCC1CCCO1)c1ccccc1)c1cccs1 (stereo not given)	?	?	-3.9	2.3%	-1.1%	-4.6
COc1ccc(NCc2nc3ccccc3n2C)cc1	nt	170.3%	34.6*	?	nt	66.2*
COCCNC(=O)C(C#N)c1nc2ccccc2nc1N1CCCCCC1 (stereo not given)	?	?	2.2	32.3%	-1.3%	-13.5
O=C(CCl)N(CCCNC(=O)C(F)(F)F)c1ccc([N+](=O)[O-])cc1	-17.4%[46.1 µM]	9.28µM*	15.1	?	2.8%	39.7
O=C(N/N=C/c1ccc(OCCCF)cc1)c1ccc(C(F)(F)F)cc1	?	?	-2.8	4.1%	?	9.6
Cc1cc([N+](=O)[O-])ccc1NC(=O)c1cccc(NC(=O)C(C)C)c1	nt	15.3%	15.5*	61.7%[5.75 µM]	nt	107.9*
Cc1c[nH]c(=O)c([N+](=O)[O-])c1	nt	18.1%	1.3	51.4%	nt	11.4
